# PubChem BioAssay
# Test: small-molecule microarray binders of probe aWnt5a, primary screen, biochemical, biotinylated probe, 635/667 nm fluorescence (AID 1113);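 further: score merges 667 nm fluorescence intensity with signal-to-noise per printed feature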
# Settings: higher = more signal
row,SMILES,composite z-score
1,CCCCC(CC)C(O)C1C=CC2C(=O)NC(=O)C2N1Nc1ccccn1 (configuration not stated),0.0919
2,CC(C)C[C@@H]1NC(=O)[C@@H]2C[C@H](C(=O)NCCCC[N+](C)(C)C)[C@H](c3cccc(OCCO)c3)N2C1=O,-0.0236
3,COCCOC(=O)N1C(=O)[C@@]2(c3ccccc31)[C@H](c1ccccc1OCCO)N1[C@H](c3ccccc3)[C@H](c3ccccc3)OC(=O)[C@H]1[C@@H]2C(=O)N1CCc2cc(OC)c(OC)cc2C1,-0.0161
4,CN1C(=O)C2C=CC(C(O)COCc3ccccc3)N(Nc3ccccc3)C2C1=O (configuration not stated),0.0403
5,[N-]=[N+]=NCc1ccccc1[C@H]1OC(c2ccc(OCCCO)cc2)=N[C@@]1(Cc1ccccc1N=[N+]=[N-])C(=O)NCCN1CCOCC1,0.16
6,C[N+](C)(C)CCCCNC(=O)[C@H]1C[C@H]2C(=O)NCC(=O)N2[C@H]1c1ccc(O)cc1,-0.103
7,Cc1ccc(F)cc1S(=O)(=O)N[C@@H]1CCN(C(=O)c2ccc(OC(C)C)cc2)C1,-0.032
8,COCCOC(=O)N1C(=O)[C@@]2(c3ccccc31)[C@H](c1ccc(OCCO)cc1)N1[C@H](c3ccccc3)[C@H](c3ccccc3)OC(=O)[C@H]1[C@@H]2C(=O)NC[C@H](O)c1ccccc1,-0.0758
9,CCCCC=C[C@@H](NC(=O)CCc1ccccc1)c1ccccc1,0.145
10,COc1ccc([Si](C)(C)[C@@H]2[C@@H](CCO)O[C@]3(C(=O)N(Cc4ccc(N5C(=O)c6ccccc6Oc6ccccc65)cc4)c4ccccc43)[C@H]2C)cc1,-0.0643
11,CC[C@@H]1[C@@H]2C3C(=O)N(CC)C(=O)C3CC(=O)[C@@H]2[C@H](c2ccc(C)cc2)N1S(=O)(=O)c1ccc(C)cc1 (some centres not stated),-0.0761
12,COCCOC(=O)N1C(=O)[C@@]2(c3cc(C#CC4(O)CCCCCC4)ccc31)[C@H](C(=O)N1CCc3cc(OC)c(OC)cc3C1)[C@H]1C(=O)O[C@H](c3ccccc3)[C@H](c3ccccc3)N1[C@@H]2c1ccccc1OCCO,0.205
13,COc1ccc(C#Cc2ccc3c(c2)[C@]2(C(=O)N3)[C@H](C(=O)O)[C@H]3C(=O)O[C@H](c4ccccc4)[C@H](c4ccccc4)N3[C@@H]2c2ccc(OCCO)cc2)cc1,-0.0617
14,COc1ccc(C#Cc2ccc3c(c2)[C@]2(C(=O)N3)[C@H](c3ccc(OCCO)cc3)N3[C@H](c4ccccc4)[C@H](c4ccccc4)OC(=O)[C@H]3[C@@H]2C(=O)N2CCN(c3ncccn3)CC2)cc1,-0.252
15,[N-]=[N+]=NCc1ccccc1[C@H]1OC(c2ccc(OCCCO)cc2)=N[C@@]1(Cc1ccccc1N=[N+]=[N-])C(=O)N1CCCCC1,0.132
16,CCCC=C(CCC)[C@@H](NS(=O)(=O)c1ccccc1)c1ccc(C(F)(F)F)cc1,0.0495
17,COc1cc2c(cc1OC)CN(C(=O)[C@@H]1[C@H]3C(=O)O[C@H](c4ccccc4)[C@H](c4ccccc4)N3[C@H](c3ccc(O)cc3)[C@@]13C(=O)Nc1ccc(C#CCNC(N)=O)cc13)CC2,-0.0367
18,COc1ccc([Si](C)(C)[C@@H]2[C@@H](CCO)O[C@]3(C(=O)N(Cc4cccc(N5C(=O)COc6ccccc65)c4)c4ccccc43)[C@H]2C)cc1,-0.063
19,C=CC[C@@]1(C(=O)NCCN2CCOCC2)N=C(c2ccc(OCCCO)cc2)O[C@@H]1c1ccccc1,0.0873
20,O=C1c2ccccc2[C@](Cc2ccccc2I)(C(=O)NCC(F)(F)F)[C@H](c2ccc(CO)cc2)N1Cc1ccccc1,-0.155
21,COc1ccc(C(=O)Nc2ccc3c(c2)[C@]2(O[C@@H](CCO)[C@H]([Si](C)(C)c4ccc(OC)cc4)[C@H]2C)C(=O)N3Cc2ccccc2)cc1,-0.13
22,COC(=O)[C@@]1(Cc2ccc(OC)cc2)[C@H]2c3cc(C(=O)N(C)C)n(CCF)c3C[C@H]2CN1C(=O)c1ccccc1,0.027
23,COC(=O)c1c(CC[C@@H](CO)NC(=O)N[C@@H](C)Cn2cc(C3(O)CCCC3)nn2)oc(C(C)=O)c1C(=O)OC,-0.0758
24,CC1=C2[C@@H](CCc3ccccc3)OB(O)C[C@@H]2[C@@H]2C(=O)C=CC(=O)[C@@H]2C1,0.0101
25,CCCNC(=O)[C@@]1(Sc2ccc(C)cc2)CC(=O)N(Cc2ccccc2)[C@@H]1c1ccc(CO)cc1I,-0.0758
26,CC(C)C(CO)N1C(=O)[C@@H]2[C@H]3C(=O)OCC=C[C@H]3OC23C=CCN(Cn2nnc4ccccc42)C(=O)[C@@H]13 (some centres not stated),-0.226
27,O=[N+]([O-])c1ccc(C[n+]2ccc(-c3ccc(CO)cc3)cc2)o1,-0.001
